A short description of test [1]: NCI Yeast Anticancer Drug Screen. Data for the rad50 strain (AID 155).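 Further: 0% = growth of vehicle-only cultures of the same strain.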 To be noted: S. cerevisiae rad50 strain growth inhibition, stronger effect = higher value. A digest of the protocol: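 Genetically altered yeast (DNA repair pathway); compound treatment; growth inhibition vs vehicle ctrl.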
Test [2] is described as follows: NCI Yeast Anticancer Drug Screen. Data for the mec2-1 strain (AID 157). The settings on record: S. cerevisiae mec2-1 strain, stronger effect = higher value. A digest of the protocol:
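Mutant yeast (mec2-1) grown with compound; growth inhibition relative to vehicle control reported.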

The nature of test [3]: NCI Yeast Anticancer Drug Screen. Data for the sgs1 mgt1 strain (AID 161).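 Further: 0% = growth of cultures given vehicle only.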 The settings on record: S. cerevisiae sgs1 mgt1 strain, stronger effect = higher value. The gist of the method: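 Yeast cells carrying a defined DNA-repair defect were exposed to test compounds. Growth inhibition was measured relative to vehicle-treated controls.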
Test [4] is described as follows: NCI Yeast Anticancer Drug Screen. Data for the cln2 rad14 strain (AID 165).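 Further: 0% = growth equal to vehicle treated cultures.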 The settings on record: S. cerevisiae cln2 rad14 strain, stronger effect = higher value. A digest of the protocol:
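Readout is yeast growth inhibition versus vehicle-treated controls, using a strain with cln2 and rad14 alterations exposed to compound.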

Test [5] can be described thus: NCI Yeast Anticancer Drug Screen. Data for the bub3 strain (AID 167). To be noted: S. cerevisiae bub3 mutant strain, stronger effect = higher value. The gist of the method:
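Yeast carrying a defined mutation is treated with each compound, and growth is compared with that of vehicle-exposed cells to give inhibition.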

The nature of test [6]: NCI Yeast Anticancer Drug Screen. Data for the mlh1 rad18 strain (AID 175). To be noted: S. cerevisiae mlh1 rad18 strain growth inhibition, stronger effect = higher value. A digest of the protocol:
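Genetically defined yeast (DNA repair-deficient) exposed to compounds; growth inhibition determined relative to vehicle.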

Where [7] appears, read: at 5.0 µM (retest, dose inferred, filed as 0.5).
The mark [8] stands for this setting: at 50.0 µM (retest, dose inferred, filed as 5.0).

About 79,000 compounds went through this panel and 15% of them were active in at least one assay; those are over-represented in the sample as a whole. A number with no mark means an inactive call. The source made the active and inactive calls. No stated cut-off is given here; in the data, active means growth inhibition above about 70%; inactive means the rest.

Turning to `CC1(c2ccc(O)cc2)CC(C)(c2ccc(O)cc2)C1` (configuration not stated), the growth inhibition was 81% (active) in test [1] (setting [7]); 93% (active) in test [1] (setting [8]); 94.8% (active) in test [1] (at 50.0 µM); 32% in test [2] (setting [7]); 82% (active) in test [2] (setting [8]); 93.2% (active) in test [2] (at 50.0 µM). In addition, the growth inhibition was 67% in test [3] (setting [7]); 91% (active) in test [3] (setting [8]); 91.9% (active) in test [3] (at 50.0 µM); 41% in test [4] (setting [7]); 87% (active) in test [4] (setting [8]); 94.2% (active) in test [4] (at 50.0 µM). In addition, the growth inhibition in test [5] (setting [7]) is 87% (active); in test [5] (setting [8]) it was 91% (active); in test [5] (at 50.0 µM) it was 95.2% (active); in test [6] (setting [7]), 86% (active); in test [6] (setting [8]) it was 89% (active); in test [6] (at 50.0 µM), 92.8% (active).
Turning to `NNc1ccc2ccccc2n1`, the growth inhibition in test [1] (setting [7]) is -4%; in test [1] (setting [8]), 98% (active); in test [1] (at 50.0 µM), 87.5% (active); in test [2] (setting [7]) it was 1%; in test [2] (setting [8]), 93% (active); in test [2] (at 50.0 µM), 52.5%. The growth inhibition was 3% in test [3] (setting [7]); 99% (active) in test [3] (setting [8]); 46.2% in test [3] (at 50.0 µM); 6% in test [4] (setting [7]); 52% in test [4] (setting [8]); 86.9% (active) in test [4] (at 50.0 µM). The growth inhibition is 14% in test [5] (setting [7]); 99% (active) in test [5] (setting [8]); 93.2% (active) in test [5] (at 50.0 µM); 19% in test [6] (setting [7]); 99% (active) in test [6] (setting [8]); 93.4% (active) in test [6] (at 50.0 µM).
As for `COC1OC(=O)CC1C1CC=C2C3CCC4CC(O)CCC4(C)C3CCC21C` (configuration not stated), the growth inhibition in test [1] (setting [7]) was 1%; in test [1] (setting [8]) it was 44%; in test [1] (at 50.0 µM) it was 83.3% (active); in test [2] (setting [7]), 3%; in test [2] (setting [8]) it was 85% (active); in test [2] (at 50.0 µM), 74.4% (active). Further, the growth inhibition in test [3] (setting [7]) is -22%; in test [3] (setting [8]) it was 86% (active); in test [3] (at 50.0 µM), 95% (active); in test [4] (setting [7]), -8%; in test [4] (setting [8]) it was 77% (active); in test [4] (at 50.0 µM) it was 62.6%. Moreover, the growth inhibition in test [5] (setting [7]) is -9%; in test [5] (setting [8]), 73% (active); in test [5] (at 50.0 µM), 64.8%; in test [6] (setting [7]) it was -5%; in test [6] (setting [8]), 92% (active); in test [6] (at 50.0 µM), 88.4% (active).
As to `Cc1nc2c(Cl)cccc2c2ccccc12`, the growth inhibition in test [1] (setting [7]) is 14%; in test [1] (setting [8]), 94% (active); in test [1] (at 50.0 µM), 94.2% (active); in test [2] (setting [7]), 4%; in test [2] (setting [8]) it was 93% (active); in test [2] (at 50.0 µM) it was 85.7% (active). Also, the growth inhibition was 5% in test [3] (setting [7]); 95% (active) in test [3] (setting [8]); 87.5% (active) in test [3] (at 50.0 µM); -10% in test [4] (setting [7]); 95% (active) in test [4] (setting [8]); 88% (active) in test [4] (at 50.0 µM). In addition, the growth inhibition in test [5] (setting [7]) is -1%; in test [5] (setting [8]), 95% (active); in test [5] (at 50.0 µM), 93.4% (active); in test [6] (setting [7]) it was 18%; in test [6] (setting [8]), 98% (active); in test [6] (at 50.0 µM) it was 94.5% (active).
Regarding `CC(C)C12CCC3(CCC4C(C)(C(=O)O)CCCC4(C)C3C1)C(CN)C2` (configuration not stated), the growth inhibition in test [1] (setting [7]) is 3%; in test [1] (setting [8]), 98% (active); in test [1] (at 50.0 µM) it was 97.3% (active); in test [2] (setting [7]), 9%; in test [2] (setting [8]) it was 98% (active); in test [2] (at 50.0 µM) it was 95.5% (active). In addition, the growth inhibition in test [3] (setting [7]) is 17%; in test [3] (setting [8]) it was 95% (active); in test [3] (at 50.0 µM) it was 94.9% (active); in test [4] (setting [7]), -20%; in test [4] (setting [8]), 98% (active); in test [4] (at 50.0 µM) it was 97.8% (active). For the same compound, the growth inhibition in test [5] (setting [7]) is -4%; in test [5] (setting [8]), 98% (active); in test [5] (at 50.0 µM), 96% (active); in test [6] (setting [7]), 6%; in test [6] (setting [8]), 98% (active); in test [6] (at 50.0 µM) it was 93.3% (active).
For `O=C(Oc1ccc(Cl)cc1)Oc1ccc(Cl)cc1`, the growth inhibition was -13% in test [1] (setting [7]); 16% in test [1] (setting [8]); 3.55% in test [1] (at 50.0 µM); -10% in test [2] (setting [7]); 4% in test [2] (setting [8]); 16.7% in test [2] (at 50.0 µM). Also, the growth inhibition is 0% in test [3] (setting [7]); 25% in test [3] (setting [8]); 14.3% in test [3] (at 50.0 µM); -2% in test [4] (setting [7]); 36% in test [4] (setting [8]); 16.9% in test [4] (at 50.0 µM). Also, the growth inhibition in test [5] (setting [7]) is -1%; in test [5] (setting [8]) it was -23%; in test [5] (at 50.0 µM), 18.3%; in test [6] (setting [7]), 6%; in test [6] (setting [8]) it was 12%; in test [6] (at 50.0 µM) it was 17.1%.
Take `CC(Cc1ccccc1)NN1CCOC(c2ccccc2)C1C` (configuration not stated): the growth inhibition is 2% in test [1] (setting [7]); 66% in test [1] (setting [8]); 32.1% in test [1] (at 50.0 µM); -2% in test [2] (setting [7]); 56% in test [2] (setting [8]); 56.8% in test [2] (at 50.0 µM). The growth inhibition was 0% in test [3] (setting [7]); 78% (active) in test [3] (setting [8]); 64.2% in test [3] (at 50.0 µM); -1% in test [4] (setting [7]); 16% in test [4] (setting [8]); 13.1% in test [4] (at 50.0 µM). For the same compound, the growth inhibition in test [5] (setting [7]) was 9%; in test [5] (setting [8]), 59%; in test [5] (at 50.0 µM), 46%; in test [6] (setting [7]), -3%; in test [6] (setting [8]), 72% (active); in test [6] (at 50.0 µM), 73% (active).
As to `CN(C)CCN(C)CCC(=O)/C=C/c1ccccc1`, the growth inhibition is 95% (active) in test [1] (setting [7]); 99% (active) in test [1] (setting [8]); 87.9% (active) in test [1] (at 50.0 µM); 100% (active) in test [2] (setting [7]); 99% (active) in test [2] (setting [8]); 84.3% (active) in test [2] (at 50.0 µM). Further, the growth inhibition in test [3] (setting [7]) was 98% (active); in test [3] (setting [8]), 99% (active); in test [3] (at 50.0 µM) it was 99.5% (active); in test [4] (setting [7]) it was 86% (active); in test [4] (setting [8]), 99% (active); in test [4] (at 50.0 µM), 96% (active). Further, the growth inhibition in test [5] (setting [7]) was 99% (active); in test [5] (setting [8]), 99% (active); in test [5] (at 50.0 µM), 98.2% (active); in test [6] (setting [7]), 99% (active); in test [6] (setting [8]), 99% (active); in test [6] (at 50.0 µM), 99.5% (active).
Regarding `CCC/C(C)=N/NC(=S)SC`, the growth inhibition in test [1] (setting [7]) was 70% (active); in test [1] (setting [8]), 95% (active); in test [1] (at 50.0 µM), 96.8% (active); in test [2] (setting [7]), 38%; in test [2] (setting [8]) it was 95% (active); in test [2] (at 50.0 µM) it was 90.5% (active). Moreover, the growth inhibition was 27% in test [3] (setting [7]); 96% (active) in test [3] (setting [8]); 94.2% (active) in test [3] (at 50.0 µM); 6% in test [4] (setting [7]); 84% (active) in test [4] (setting [8]); 77.5% (active) in test [4] (at 50.0 µM). The growth inhibition was 65% in test [5] (setting [7]); 94% (active) in test [5] (setting [8]); 96.7% (active) in test [5] (at 50.0 µM); 72% (active) in test [6] (setting [7]); 95% (active) in test [6] (setting [8]); 96.3% (active) in test [6] (at 50.0 µM).
